Counter-ions that a name gives are not always drawn.
System: 4T1
Assay: % inhibition of 4T1 cell number vs DMSO control; higher = stronger growth inhibition
Conditions: 1 µM, 3 days
Outline: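 In 96-well imaging plates whose edge wells went unused, 3000 4T1-H2B-GFP mouse breast cancer cells per well were seeded in 2% FBS medium onto plastic, denuded lung matrix, mCAF1 fibroblast-derived matrix, Matrigel (15 μg/mL) or 0.2% gelatin. Sixteen hours on, kinase inhibitors went in at 1 μM final for 3 days before formalin fixation, DAPI staining and imaging on an INCell Analyzer 2200. Counting of GFP-positive nuclei gave cell numbers, from which percent inhibition relative to control was derived.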

[1] = substrate: lung fibroblast-derived matrix
[2] = substrate: mCAF1 fibroblast-derived matrix

| SMILES | % inhibition of 4T1 cell number (substrate: Matrigel) | % inhibition of 4T1 cell number (substrate: gelatin) | % inhibition of 4T1 cell number [1] | % inhibition of 4T1 cell number [2] | % inhibition of 4T1 cell number (substrate: plastic) |
| --- | --- | --- | --- | --- | --- |
| OCC(O)CCO/N=C1\C(c2c(O)[nH]c3ccccc23)=Nc2ccccc21 (stereo not given) [Indirubin Derivative E804] | -31.7% | 0.993% | -5.02% | 85.4% | 67.7% |
| c1nc2c(NC3CCCCC3)nc(Nc3ccc(N4CCOCC4)cc3)nc2[nH]1 [Reversine] | 91% | 89.5% | 7.75% | 85.6% | 63.1% |
| C[S+]([O-])c1ccc(-c2nc(-c3ccc(F)cc3)c(-c3ccncc3)[nH]2)cc1 (stereo not given) | 28.8% | 44.4% | 99.2% | 14.9% | 23.3% |
| CCN(CC)CCCCN1c2ccccc2Oc2ccc(Cl)cc21 [Akt Inhibitor X] | 72.7% | 46.6% | -2.93% | -26.9% | 40% |
| COc1cc2c(cc1OC)-c1[nH]nc(Nc3cccc(F)c3)c1C2 [PDGF Receptor Tyrosine Kinase Inhibitor IV] | 94.6% | 84.5% | -13.5% | 89.7% | 74.7% |
| Cc1nc2cc3nc(-c4cccs4)cnc3cc2n1C | 47.1% | -31.4% | -7.74% | -22.1% | 37.6% |
| COc1cc(SC)ccc1C(=O)N1CCC(Cc2ccccc2)CC1 [p38 MAP Kinase Inhibitor VI, JX401] | -31.1% | 8.59% | -4.09% | 17% | -66.3% |
| NC(=O)Nc1cc(-c2ccccc2)sc1C(N)=O [IKK-2 Inhibitor XI] | 48% | 55% | 2.01% | 19.8% | 28.6% |
| COc1ccc2c(c1)c1c3c(c4c5ccccc5n(C)c4c1n2CC(O)CN(C)C)C(=O)NC3=O (stereo not given) | -13% | -19% | -1% | 17.9% | -42.9% |
| CCN(CC)CCNC(=O)c1c(C)[nH]c(/C=C2\C(=O)Nc3ccc(Cl)cc32)c1C | 62.3% | 70% | -10.6% | 52.4% | 74.3% |
| Cc1cc(C)c(/C=C2\C(=O)Nc3ccccc32)[nH]1 [VEGF Receptor 2 Kinase Inhibitor III] | 14.1% | 30.2% | -11.5% | -25% | 2.08% |
| CCCCCCOC(=O)[C@]1(O)C[C@@H]2O[C@@]1(C)n1c3ccccc3c3c4c(c5c6ccccc6n2c5c31)C(=O)NC4 | -41.8% | -0.139% | -8.63% | 13.5% | -74.7% |
| NC(=O)Nc1sc(-c2ccccc2)cc1C(N)=O [IKK-2 Inhibitor VI] | -32% | -1.17% | -16% | 28.5% | -60% |
| COc1cc(Nc2ncc3ccn(-c4cccc(CCC#N)c4)c3n2)cc(OC)c1OC [Keratinocyte Differentiation Inducer] | 91.6% | 89% | 93.7% | 97.6% | 94.4% |
| COc1ccc(CNC(=O)Nc2ncc([N+](=O)[O-])s2)cc1 [GSK-3b Inhibitor VIII] | -53.9% | 19.6% | 27.8% | 24.4% | -62.1% |
| N#C/C(=C\c1ccc(O)c(O)c1)C(=O)NCc1ccccc1 | -13.1% | 42.5% | -21.1% | 15.2% | -38% |
| CCCCn1c2ccc(O)cc2c2c3c(c(-c4ccccc4Cl)cc21)C(=O)NC3=O [Wee1 Inhibitor II] | 52.6% | 63% | 15.6% | 4.43% | 57.9% |
| COc1cc2ncnc(Nc3cccc(O)c3)c2cc1OC [WHI-P180, Hydrochloride] | 35.6% | 65.6% | 9.03% | -4.63% | 37.6% |
| O=C1c2ccccc2-c2nc3nnnn3nc21 [PDK1/Akt/Flt Dual Pathway Inhibitor] | 99% | 97.3% | -19.8% | 95.4% | 97% |
| CN(C)CCCn1cc(C2=C(c3c[nH]c4ccccc34)C(=O)NC2=O)c2ccccc21 [Bisindolylmaleimide I] | 46.6% | 41.5% | -13.3% | 13.1% | 57.2% |
| c1ccc2c(-c3ccncc3)c[nH]c2c1 [Rho Kinase Inhibitor III, Rockout] | -26.4% | -33.3% | -7.01% | 37.7% | -78.9% |
| COc1ccc(COc2ccc(Cc3cnc(N)nc3N)cc2OC)cc1 [cFMS Receptor Tyrosine Kinase Inhibitor] | -15.7% | -87.3% | 2.62% | 11.3% | -59.7% |
| Nc1nc(Nc2ccc(S(N)(=O)=O)cc2)nn1C(=S)Nc1c(F)cccc1F [Cdk1/2 Inhibitor III] | 90.1% | 90% | 1.23% | 97.8% | 95.5% |

— the supplement of paper PMC8269313
